Hits are enriched below; roughly 10% of the tested compounds scored in any of these assays.
Six1-Eya2 blk: qHTS Assay for Inhibitors of the Six1/Eya2 Interaction; Homeobox protein SIX1 (Homo sapiens) + Protein phosphatase EYA2 (Homo sapiens), …; AlphaScreen GST-Six1/His-Eya2 binding, biochemical; active compounds read low; activity change, % (concentration not given with the values); 360,000 compounds, 0.56% hits; in the data active means activity change below about -65%; inconclusive means mostly about -30% to -63%; further: on the % scale 0 is the no-effect control and ±100 the full control effect
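AlphaScreen with GST-Six1 and His-Eya2 (5X mix: 250 nM and 500 nM), glutathione donor and nickel acceptor beads; buffer 50 mM Tris pH 8.0, 300 mM NaCl, 1 mM TCEP; 1 h at 37 C in the dark.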
HP1b binding inh: HTS for Inhibitors of HP1-beta Chromodomain Interactions with Methylated Histone Tails. AID 540317, 2011. AlphaScreen HP1-beta / biotin-H3K9me3 peptide binding. 390,000 compounds, 0.56% hits. Chromobox protein homolog 1 (Homo sapiens), P83916. Potency, µM (highest dose often 114 µM), for the others: at the highest dose activity change, negative = inhibition, hits mostly inhibitors; further: potency means the concentration at half of the fitted maximal effect; nearly all actives have a fitted effect of over 70% in size
Target sequence (P83916 whole entry, looked up): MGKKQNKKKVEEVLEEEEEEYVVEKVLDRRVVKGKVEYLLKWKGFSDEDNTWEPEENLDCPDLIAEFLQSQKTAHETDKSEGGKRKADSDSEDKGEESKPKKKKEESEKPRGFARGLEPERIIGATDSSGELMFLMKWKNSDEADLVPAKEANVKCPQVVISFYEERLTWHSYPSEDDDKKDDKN
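AlphaScreen: HP1-beta (50 nM) preformed 30 min with biotin-H3(1-18)K9me3 peptide (50 nM) in PBS pH 7.4, 0.01% Tween-20. Compound added for 30 min at RT, then streptavidin donor/nickel chelate acceptor beads (10 ug/mL) for 30 min.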
BAZ2B inh: qHTS Assay for Inhibitors of BAZ2B | Bromodomain adjacent to zinc finger domain protein 2B (Homo sapiens), Q9UIF8 | AlphaScreen BAZ2B-H3K14Ac peptide displacement | Potency, µM (highest dose often 114 µM), for the others: top-dose activity change, negative = inhibition, most hits filed as inhibitors | 360,000 compounds, 4.4% hits; further: potency means the concentration at half of the fitted maximal effect; on the % scale 0 is the no-effect control and ±100 the full control effect; nearly all actives have a fitted effect of over 60% in size
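AlphaScreen luminescence quantifies BAZ2B engagement of H3K14Ac peptide; the protein and biotinylated peptide are both at 50 nM final, buffer PBS pH 7.4 with 0.01% Tween-20, all steps at room temperature.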
G9a inh: qHTS Assay for Inhibitors of Histone Lysine Methyltransferase G9a; G9a H3K9 monomethylation, AlphaScreen, 2 h; 350,000 compounds, 8.8% hits; Potency, µM (doses to about 102 µM), for inactives: at the highest dose activity, negative = inhibition, usual class: inhibitors; further: potency means the concentration at half of the fitted maximal effect; on the % scale 0 is the no-effect control and ±100 the full control effect; nearly all actives have a fitted effect of over 75% in size
Target sequence (Q96KQ7 913-1193 limits assumed): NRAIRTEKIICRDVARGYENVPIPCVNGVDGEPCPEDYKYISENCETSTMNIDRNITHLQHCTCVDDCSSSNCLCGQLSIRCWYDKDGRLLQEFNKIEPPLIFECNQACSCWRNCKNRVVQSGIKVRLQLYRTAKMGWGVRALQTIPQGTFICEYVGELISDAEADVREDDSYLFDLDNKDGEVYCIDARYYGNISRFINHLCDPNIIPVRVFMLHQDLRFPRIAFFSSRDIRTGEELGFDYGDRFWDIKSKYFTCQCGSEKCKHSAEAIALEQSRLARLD
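Step 1: enzyme (final 20 nM) with compound, 15 min RT. Step 2: substrate peptide 500 nM and SAM 20 uM, 2 h RT. Step 3: anti-H3K9me1 antibody and AlphaScreen beads, 10 min, then plate read.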
JMJD2A Tudor: qHTS Assay for Inhibitors of JMJD2A-Tudor Domain. AID 504339, 2011. Potency, µM (highest dose often 114 µM), inactives show top-dose activity change, negative = inhibition, actives largely listed as inhibitors. AlphaScreen JMJD2A-Tudor / H3K4me3 peptide binding. 390,000 compounds, 4.4% hits. Lysine-specific demethylase 4A (Homo sapiens), O75164; further: potency means the concentration at half of the fitted maximal effect; on the % scale 0 is the no-effect control and ±100 the full control effect; nearly all actives have a fitted effect of over 50% in size
CtBP-E1A blk: qHTS Assay for Inhibitors of the CtBP/E1A Interaction | CtBP / adenovirus E1A interaction (AlphaScreen) | activity change, % (no concentration beside the values) | 340,000 compounds, 0.49% hits | AlphaScreen GST-E1A/His-CtBP binding, 1536-well; active compounds read low; in the data active means activity change below about -65%; inconclusive means mostly about -30% to -63%; further: on the % scale 0 is the no-effect control and ±100 the full control effect
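AlphaScreen with 125 nM GST-E1A and 125 nM His-CtBP (5X stocks) in Tris pH 8.0, 300 mM NaCl, BSA, Tween 20, TCEP. Compounds preincubated 2 h at 37 deg C, then glutathione donor/nickel acceptor beads added for 1 h at 37 deg C in dark.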
Starred values were filed as active, the others as inactive; ? = inconclusive; . = no result given; ! = not active in a repeat; [ ] = dose if it differs, or a comment. Unless noted, the call rests on the fitted dose curve; in most records, active means well fitted inhibition curve with a large enough effect; inconclusive means small, poorly fitted or top-dose-only effect; inactive means no such curve, though single readings can be large or run the other way.

SMILES	Six1-Eya2 blk	HP1b binding inh	BAZ2B inh	G9a inh	JMJD2A Tudor	CtBP-E1A blk
CCOC(=O)[C@]12Cc3cc(N(C)C)ccc3[C@H]1N(Cc1ccccc1)C(=O)c1ccccc12	?	-15.8%	.	.	15.8µM*	?
CSc1ncc(/C=C2/C(=O)NC(=O)N(C)C2=O)cn1	8.6	-18.6%	-28.1%	.	-9.0%	2.0
O=C(N/N=C\C1C(=O)NC(=S)N(c2ccccc2)C1=O)c1ccc(O)cc1 (centres undefined)	?	22.4%	25.1µM*	8.91µM*	79.4µM*	?
N#CC(C#N)=NNc1ccc(S(N)(=O)=O)cc1	?	35.5µM*	?	-0.6%[12.7 µM]	-19.1%[11.4 µM]	-73.6*
CN1C(=O)C(=Cc2ccccc2OCCOc2ccc([N+](=O)[O-])cc2)C(=O)N(C)C1=O	-10.4	19.3%	50.1µM*	10µM*	?	-10.9
COc1ccccc1N1CCN(Cc2ccc(Br)s2)CC1	-10.3	?	50.1µM*	-2.4%[12.7 µM]	0.891µM*	-5.8
N#C/C(=C/c1ccc(O)c(O)c1)C(N)=S	.	.	.	7.52µM*	.	.
CCCCC/C=C\C/C=C\C/C=C\C/C=C\CCCC(=O)NCC(=O)O	.	.	.	11.9µM*!	.	.
COc1ccc(Br)cc1CNCCc1ccc2c(c1)OCO2	-16.6	?	.	.	25.1µM*	-0.8
Cc1ccc(N2C(=O)/C(=C/c3ccc(CN(CCC#N)S(C)(=O)=O)o3)C(=O)NC2=S)cc1	?	50.1µM*	50.1µM*	7.94µM*	17.8µM*	-14.6
O=C1NC(=O)C(=Cc2ccccc2OCCOc2ccc([N+](=O)[O-])cc2)C(=O)N1	-15.6	26.1%	?	15.8µM*	89.1µM*	-7.6
CCCCCOc1c(OC)ccc2cc(C(=O)NCc3ccc4c(c3)OCO4)c(=O)[nH]c12	.	.	.	35.9%[59 µM]	.	.
CC(C)(C)c1ccc(O)c(N=Cc2c(O)ccc3ccccc23)c1	-5.5	30.0%	39.8µM*	8.91µM*	?	-2.4
COc1ccc(-n2cnc3cc(C(=O)N4CCC5(CC4)OCCO5)ccc32)cc1	1.0	33.0%	-0.5%	-36.7%	-6.2%	.
CCCc1cc(N2CCN(c3ccc(OC)cc3)CC2)n2cnnc2n1	.	14.7%	?	?	-25.5%	.
Cn1nc(-c2ccc(C(=O)Nc3ccc(OC(F)(F)F)cc3)cc2)c2ccccc2c1=O	.	45.5%	2.4%	-4.7%[59 µM]	0.0%	.
Cc1c(CCC(=O)N2CCCCC2)c(=O)oc2cc3occ(C(C)(C)C)c3cc12	.	17.2%	-3.7%	-32.0%[59 µM]	?	.
CNC(=O)Oc1ccc2c(c1)[C@@]1(C)CCN(C)[C@@H]1N2C	.	.	.	7.8%[21.5 µM]	.	.
CN1C(=O)C(=Cc2ccccc2OCc2ccccc2Cl)C(=O)N(C)C1=O	20.3	101.1%	51.2%	30.4%[59 µM]	96.0%	9.6
COc1ccc(NC(=O)N2CCCC3(CCN(C(=O)Oc4ccccc4)CC3)C2)cc1	.	.	.	-23.7%[12.7 µM]	.	.
CN1CC[C@@]2(C)c3cc(O)ccc3N(C)C2O1 (some centres undefined)	.	-15.6%	.	.	-20.7%	.
CN1/C(=C\C=C\C2=[N+](C)c3ccc4ccccc4c3C2(C)C)C(C)(C)c2ccccc21	.	.	4.47µM*	10µM*	.	.
CCN1CCN(C(=O)Cc2coc3ccc4ccccc4c23)CC1	-15.3	-0.9%	-26.1%	50.1µM*	-21.7%	-6.5
CN1CCN(Cc2ccc(Br)s2)CC1	3.9	?	?	3.98µM*	5.62µM*	6.4
C[n+]1c2ccccc2nc2ccc(NCCO)cc21	-72.9*	39.8µM*	12.6µM*	0.7%[2.33 µM]	?	-69.8*
SMILES	Six1-Eya2 blk	HP1b binding inh	BAZ2B inh	G9a inh	JMJD2A Tudor	CtBP-E1A blk
Cc1cccc(N2C(=O)/C(=C/N3CCN(C(=O)c4ccco4)CC3)C(=O)NC2=S)c1	3.9	17.2%	-2.5%	?	-18.3%	4.0
COc1ccc(C(=O)C2CN(C)CC2c2ccc(Cl)cc2)cc1 (centres undefined)	-18.5	32.5%	-24.1%	-34.7%	-17.4%	-4.0
COc1cc(/C=C2/C(=O)NC(=O)N(c3ccccc3)C2=O)ccc1O	-2.7	34.4%	-1.3%	35.5µM*	-10.7%	0.5
CCCCC/C=C\C/C=C\C/C=C\C/C=C\CCCC(=O)NCCCC(=O)O	.	.	.	-4.6%[59 µM]	.	.
O=C(NCc1cccnc1)Nc1ccc([N+](=O)[O-])cc1	0.6	21.9%	-17.5%	10.3%	-23.1%	-18.3
O=C1NC(=O)C(=Cc2ccc(Sc3ccccc3)o2)C(=O)N1	-2.7	2.8%	?	-22.7%[12.7 µM]	?	5.5
CN(C)c1c([N+](=O)[O-])cc(N2C(=O)C=CC2=O)cc1[N+](=O)[O-]	-8.3	14.1µM*	.	.	8.91µM*	2.0
COc1ccccc1N1C(=O)NC(=O)/C(=C/c2ccc3c4c(cccc24)CC3)C1=O	-10.3	11.0%	?	8.91µM*	?	-4.3
COc1ccc(CCn2c(O)c(/C=N/NC(=O)c3ccncc3)c(=O)[nH]c2=O)cc1OC	?	19.7%	?	4.4%	-27.1%	?
COc1ccc(OC)c(N2C(=O)NC(=O)/C(=C/c3ccc([N+](=O)[O-])s3)C2=O)c1	0.0	31.6µM*	39.8µM*	11.2µM*	28.2µM*	0.0
CCOC(=O)N1CCC(NC(=O)c2ccc3c(c2)N(Cc2cccc(C)c2)C(=O)c2ccccc2S3(=O)=O)CC1	.	41.8%	-12.5%	5.5%[59 µM]	-19.5%	.
O=C(Nc1cccc(F)c1)N1CC2(CCN(C(=O)Oc3ccccc3)CC2)C1	.	.	.	-2.5%[12.7 µM]	.	.
CCN(CC)c1ccc(C=C2C(=O)N(C)C(=S)N(C)C2=O)o1	7.4	-25.3%	?	20µM*	-30.1%	-4.6
